In ChEMBL document CHEMBL1961873, “Compounds: GSK PKIS; Assays: Nanosyn kinase panel” (2012) one finds inhibition data, which are given here for eight compounds.

In experiment [1] the target is T1, Inhibitor of nuclear factor kappa-B kinase subunit epsilon (Homo sapiens) (UniProt Q14164).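 Note: reported values are averaged percent inhibition figures against human IKKε.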
T1 sequence (whole entry): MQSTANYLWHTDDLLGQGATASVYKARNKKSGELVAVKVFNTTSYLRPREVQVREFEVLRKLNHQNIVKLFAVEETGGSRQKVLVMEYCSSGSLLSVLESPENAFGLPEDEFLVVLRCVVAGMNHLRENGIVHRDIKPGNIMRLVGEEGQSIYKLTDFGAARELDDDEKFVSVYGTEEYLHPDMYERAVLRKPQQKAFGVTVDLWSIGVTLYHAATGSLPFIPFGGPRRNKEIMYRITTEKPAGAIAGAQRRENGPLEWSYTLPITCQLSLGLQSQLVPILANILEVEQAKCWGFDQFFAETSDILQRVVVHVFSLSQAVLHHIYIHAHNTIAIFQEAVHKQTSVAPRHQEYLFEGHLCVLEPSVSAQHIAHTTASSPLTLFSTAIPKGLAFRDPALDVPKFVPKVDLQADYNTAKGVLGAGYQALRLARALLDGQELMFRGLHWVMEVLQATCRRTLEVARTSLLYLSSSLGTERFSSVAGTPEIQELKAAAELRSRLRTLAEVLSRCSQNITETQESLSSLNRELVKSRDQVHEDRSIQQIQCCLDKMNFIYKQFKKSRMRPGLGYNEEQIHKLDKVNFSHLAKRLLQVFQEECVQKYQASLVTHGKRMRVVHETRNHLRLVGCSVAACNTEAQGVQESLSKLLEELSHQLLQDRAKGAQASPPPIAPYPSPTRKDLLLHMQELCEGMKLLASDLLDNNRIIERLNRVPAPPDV
As to conditions: at 1 µM.

The target of experiment [2] is T2, Serine/threonine-protein kinase Nek1 (Homo sapiens) (UniProt Q96PY6).
T2 sequence (whole entry): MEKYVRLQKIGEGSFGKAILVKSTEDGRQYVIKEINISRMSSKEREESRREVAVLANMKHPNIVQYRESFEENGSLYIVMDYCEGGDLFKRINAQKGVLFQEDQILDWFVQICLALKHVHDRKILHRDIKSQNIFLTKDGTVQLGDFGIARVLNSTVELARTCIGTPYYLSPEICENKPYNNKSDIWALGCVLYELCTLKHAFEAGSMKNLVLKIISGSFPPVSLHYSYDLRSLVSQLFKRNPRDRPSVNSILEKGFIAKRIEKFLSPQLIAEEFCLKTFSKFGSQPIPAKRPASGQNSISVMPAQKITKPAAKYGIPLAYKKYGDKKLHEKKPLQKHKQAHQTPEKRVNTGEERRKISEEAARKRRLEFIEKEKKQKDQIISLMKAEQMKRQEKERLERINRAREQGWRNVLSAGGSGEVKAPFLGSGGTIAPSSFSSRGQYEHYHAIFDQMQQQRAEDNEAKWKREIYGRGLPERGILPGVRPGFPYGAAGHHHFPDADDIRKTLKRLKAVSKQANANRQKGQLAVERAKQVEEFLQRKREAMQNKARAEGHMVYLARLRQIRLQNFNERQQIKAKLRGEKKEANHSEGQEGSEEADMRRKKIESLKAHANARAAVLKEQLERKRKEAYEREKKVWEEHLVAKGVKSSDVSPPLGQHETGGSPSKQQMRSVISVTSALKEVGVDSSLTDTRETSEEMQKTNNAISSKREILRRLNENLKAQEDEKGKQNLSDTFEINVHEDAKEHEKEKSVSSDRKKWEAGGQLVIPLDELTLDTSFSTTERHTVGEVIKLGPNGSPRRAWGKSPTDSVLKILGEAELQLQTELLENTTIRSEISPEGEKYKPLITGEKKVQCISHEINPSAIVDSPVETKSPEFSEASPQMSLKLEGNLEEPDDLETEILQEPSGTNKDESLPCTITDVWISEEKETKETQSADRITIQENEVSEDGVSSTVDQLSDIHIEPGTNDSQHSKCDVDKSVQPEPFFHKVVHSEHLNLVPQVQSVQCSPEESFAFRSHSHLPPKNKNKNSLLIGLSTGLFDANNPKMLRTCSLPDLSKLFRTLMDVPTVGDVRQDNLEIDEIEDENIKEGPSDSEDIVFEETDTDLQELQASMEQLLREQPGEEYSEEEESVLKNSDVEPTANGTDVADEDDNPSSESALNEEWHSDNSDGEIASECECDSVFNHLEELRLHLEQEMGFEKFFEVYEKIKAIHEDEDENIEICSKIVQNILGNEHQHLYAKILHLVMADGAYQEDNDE
The settings on record: at 0.1 µM.

For experiment [3], the target named is T2, Serine/threonine-protein kinase Nek1 (Homo sapiens). The settings on record: at 1 µM.
Experiment [4] has as its target T3, Serine/threonine-protein kinase Nek2 (Homo sapiens) (UniProt P51955).
T3 sequence (whole entry): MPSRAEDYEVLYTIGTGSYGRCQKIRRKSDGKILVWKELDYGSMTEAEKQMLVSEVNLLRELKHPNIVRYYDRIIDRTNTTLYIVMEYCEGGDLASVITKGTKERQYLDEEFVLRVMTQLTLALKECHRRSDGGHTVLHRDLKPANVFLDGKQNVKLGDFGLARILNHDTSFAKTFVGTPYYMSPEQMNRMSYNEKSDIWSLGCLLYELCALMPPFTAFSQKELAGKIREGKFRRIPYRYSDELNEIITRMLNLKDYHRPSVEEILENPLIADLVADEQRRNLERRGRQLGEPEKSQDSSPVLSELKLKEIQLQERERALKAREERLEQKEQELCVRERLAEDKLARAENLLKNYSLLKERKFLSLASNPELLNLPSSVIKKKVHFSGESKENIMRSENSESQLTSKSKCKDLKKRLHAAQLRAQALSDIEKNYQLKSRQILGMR
The settings on record: at 0.1 µM.

Experiment [5] concerns the target T3, Serine/threonine-protein kinase Nek2 (Homo sapiens). As to conditions: at 1 µM.
The target in experiment [6] is Serine/threonine-protein kinase Nek6 (Homo sapiens) (UniProt Q9HC98). The settings on record: at 0.1 µM.
Experiment [7] shares this target. As to conditions: at 1 µM.
Experiment [8] deals with Serine/threonine-protein kinase Nek7 (Homo sapiens) (UniProt Q8TDX7). As to conditions: at 0.1 µM.
For experiment [9] the target is unchanged. The settings on record: at 1 µM.
Experiment [10] concerns the target T4, Serine/threonine-protein kinase Nek9 (Homo sapiens) (UniProt Q8TD19).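 Note: reported value is the mean percent inhibition of NEK9.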
T4 sequence (whole entry): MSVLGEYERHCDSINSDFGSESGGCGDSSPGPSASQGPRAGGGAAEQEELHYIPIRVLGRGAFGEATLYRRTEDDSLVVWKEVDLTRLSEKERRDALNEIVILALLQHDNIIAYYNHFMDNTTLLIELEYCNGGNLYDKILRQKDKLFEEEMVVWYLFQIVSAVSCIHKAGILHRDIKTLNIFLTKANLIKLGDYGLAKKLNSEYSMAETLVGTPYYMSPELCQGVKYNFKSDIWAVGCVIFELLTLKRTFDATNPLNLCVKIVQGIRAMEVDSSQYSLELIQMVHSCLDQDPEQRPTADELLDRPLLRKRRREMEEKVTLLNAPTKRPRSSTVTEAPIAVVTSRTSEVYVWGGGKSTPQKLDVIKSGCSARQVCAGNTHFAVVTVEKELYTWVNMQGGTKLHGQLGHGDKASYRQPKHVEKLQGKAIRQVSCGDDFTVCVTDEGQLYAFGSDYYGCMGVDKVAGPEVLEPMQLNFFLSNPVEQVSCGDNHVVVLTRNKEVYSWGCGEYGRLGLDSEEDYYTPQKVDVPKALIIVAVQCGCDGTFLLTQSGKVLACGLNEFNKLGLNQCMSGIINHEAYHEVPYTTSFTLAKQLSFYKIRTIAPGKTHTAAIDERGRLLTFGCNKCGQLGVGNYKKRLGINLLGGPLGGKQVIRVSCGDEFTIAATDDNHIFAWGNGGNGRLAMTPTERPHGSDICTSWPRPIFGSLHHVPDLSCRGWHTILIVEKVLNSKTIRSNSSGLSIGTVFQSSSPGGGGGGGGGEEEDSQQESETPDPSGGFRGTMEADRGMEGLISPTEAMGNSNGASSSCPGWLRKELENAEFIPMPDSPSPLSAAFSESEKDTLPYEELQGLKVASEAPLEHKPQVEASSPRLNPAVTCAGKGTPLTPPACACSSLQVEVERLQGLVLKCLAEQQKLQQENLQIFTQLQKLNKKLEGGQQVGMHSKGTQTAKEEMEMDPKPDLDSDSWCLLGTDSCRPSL
The settings on record: at 0.1 µM.

Chain of Serine/threonine-protein kinase Nek7 (Homo sapiens) (Q8TDX7 whole entry, looked up): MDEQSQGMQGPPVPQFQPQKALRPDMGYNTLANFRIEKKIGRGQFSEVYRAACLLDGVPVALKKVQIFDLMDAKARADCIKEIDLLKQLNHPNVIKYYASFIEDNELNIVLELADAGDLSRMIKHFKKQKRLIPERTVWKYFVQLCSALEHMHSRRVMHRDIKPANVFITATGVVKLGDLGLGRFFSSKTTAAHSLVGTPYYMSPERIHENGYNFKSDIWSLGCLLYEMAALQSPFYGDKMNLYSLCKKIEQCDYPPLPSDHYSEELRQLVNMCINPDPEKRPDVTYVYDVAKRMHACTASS
Chain of Serine/threonine-protein kinase Nek6 (Homo sapiens) (Q9HC98 whole entry): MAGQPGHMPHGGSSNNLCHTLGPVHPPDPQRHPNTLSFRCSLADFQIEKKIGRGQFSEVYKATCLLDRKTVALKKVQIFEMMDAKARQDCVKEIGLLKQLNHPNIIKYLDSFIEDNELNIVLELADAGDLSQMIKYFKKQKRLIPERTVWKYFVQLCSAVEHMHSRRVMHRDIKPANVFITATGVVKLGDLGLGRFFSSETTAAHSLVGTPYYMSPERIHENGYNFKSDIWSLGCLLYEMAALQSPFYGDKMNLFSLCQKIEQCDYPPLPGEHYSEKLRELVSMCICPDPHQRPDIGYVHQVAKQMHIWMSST

On to `NS(=O)(=O)c1cccc(-c2ccc3c(NC(=O)C4CC4)n[nH]c3c2)c1`, for which the inhibition in experiment [1] was -3.2%; in experiment [2], -0.9%; in experiment [3], -0.76%; in [4], -1.41%; in experiment [5], -0.18%; in experiment [6] it was -1.88%. The inhibition in experiment [7] was -0.37%; in experiment [8], 1.22%; in experiment [9] it was -2.64%; in experiment [10], 4.44%.

`O=C1NC(=O)C(c2ccccc2Cl)=C1Nc1cccc(O)c1`: the inhibition in experiment [1] amounted to 5.16%; in [2], 1.26%; in experiment [3], 2.01%; in experiment [4] it was 3.03%; in [5], 3.05%; in experiment [6] it was 1.73%. Moreover, the inhibition in experiment [7] is -0.89%; in [8] it was 4.66%; in [9] it was 2.35%; in [10] it was 2.76%.

`Nc1ncnc2occ(-c3ccc(NC(=O)Nc4cc(C(F)(F)F)cc(C(F)(F)F)c4)cc3)c12`: the inhibition in experiment [1] is 5.33%; in experiment [2], 1.24%; in experiment [3] it was 6.51%; in experiment [4], 3.72%; in experiment [5], 15.5%; in [6] it was -0.98%. Moreover, the inhibition stood at 0.99% in experiment [7], 2.34% in experiment [8], 0.46% in experiment [9] and 5.43% in experiment [10].

In the case of `O=C1NC(=O)C(c2ccc(Cl)cc2)=C1Nc1ccc(Cl)c(C(=O)O)c1`, the inhibition in experiment [1] was -2.57%; in experiment [2], -0.84%; in experiment [3], -2.3%; in [4], -1.89%; in experiment [5], -2.45%; in [6], 0.26%. The inhibition in experiment [7] is 2.37%; in experiment [8], -1.15%; in experiment [9], -3.67%; in experiment [10], -5.68%.

Take `O=C(Nc1n[nH]c2nc(-c3ccco3)c(Br)cc12)C1CC1`: the inhibition in experiment [1] amounted to 3.64%; in [2], 2.9%; in experiment [3], 1.85%; in experiment [4], 4.03%; in [5], 3.85%; in experiment [6], 3.21%. Further, the inhibition stood at 0.56% in experiment [7], 4.18% in experiment [8], 3.03% in experiment [9] and 1.02% in experiment [10].

As to `CCn1c(-c2nonc2N)nc2cncc(C(=O)N3CC[C@H](N)C3)c21`, the inhibition in experiment [1] came out at 36.1%; in experiment [2] it was 1.89%; in experiment [3], 3.47%; in experiment [4], 5.3%; in [5], 6.1%; in experiment [6], 0.64%. The inhibition came to 5.91% in [7], 6.16% in experiment [8], 7.48% in [9] and 11.8% in experiment [10].

`CCn1c(-c2nonc2N)nc2cnc(Oc3cccc(NC(=O)c4ccc(OCCN5CCOCC5)cc4)c3)cc21`: the inhibition is 27.5% in [1]; 1.53% in experiment [2]; 3.94% in experiment [3]; 3.27% in experiment [4]; 2.29% in experiment [5]; 2.55% in experiment [6]. Besides, the inhibition in [7] worked out at 4.96%; in experiment [8], 6.06%; in [9], 3.89%; in experiment [10] it was 7.58%.

Take `CNC(=O)c1cncc(/C=C/c2c(Cl)cccc2Cl)c1`: the inhibition in experiment [1] turned out to be 6.17%; in experiment [2], 2.78%; in [3], 1.83%; in experiment [4], 4.53%; in [5], 3.38%; in experiment [6], 1.11%. Further, the inhibition in experiment [7] was 4.76%; in [8] it was 4.23%; in [9], 9.84%; in [10] it was 5.43%.
